Test results reported in the supplement of paper PMC11732987, “Enantioselective OTUD7B fragment discovery through chemoproteomics screening and high-throughput optimisation” (Communications Chemistry, 2025).

Key:
Assay in all cases: log2 ratio of Biotin-Ahx-Ub-VS probe labelling (fragment/DMSO); higher = less target engagement (more negative = stronger competition), active = hit call of the paper (q ≤ 0.05, log2 ratio ≤ -1)
Conditions in all cases: compound concentration: 200 uM; treatment time: 3 h
OTUD6B = molecular target: T1, OTUD6B (UniProt Q8N6M0)
T1 sequence (whole entry): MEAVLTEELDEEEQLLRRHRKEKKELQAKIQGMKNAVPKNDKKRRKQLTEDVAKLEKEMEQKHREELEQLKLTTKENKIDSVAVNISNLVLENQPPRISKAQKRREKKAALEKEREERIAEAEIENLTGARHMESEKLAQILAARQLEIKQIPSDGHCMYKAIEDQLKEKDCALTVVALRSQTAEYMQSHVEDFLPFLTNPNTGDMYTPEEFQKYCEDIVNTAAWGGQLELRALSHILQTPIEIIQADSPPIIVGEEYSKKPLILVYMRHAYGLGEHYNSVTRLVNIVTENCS
Procedure, shortened: (§1)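 HEK293T lysate (495 µg per sample, in Tris/CHAPS/IGEPAL buffer with protease inhibitors) was treated in triplicate with fragment at 200 µM or with DMSO for 3 h. It was then treated with Biotin-Ahx-Ub-VS (0.5 µM final) for 1 h. Labelled DUBs were NeutrAvidin-enriched, digested with LysC and trypsin, and run by diaPASEF LC-MS/MS. Spectronaut label-free quantities were global-median-normalised. Values are average log2 ratios fragment/DMSO by unpaired t-test, using proteins with ≥2 unique peptides.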

OTUD7B = molecular target: T2, OTUD7B (UniProt Q6GQQ9)
T2 sequence (whole entry): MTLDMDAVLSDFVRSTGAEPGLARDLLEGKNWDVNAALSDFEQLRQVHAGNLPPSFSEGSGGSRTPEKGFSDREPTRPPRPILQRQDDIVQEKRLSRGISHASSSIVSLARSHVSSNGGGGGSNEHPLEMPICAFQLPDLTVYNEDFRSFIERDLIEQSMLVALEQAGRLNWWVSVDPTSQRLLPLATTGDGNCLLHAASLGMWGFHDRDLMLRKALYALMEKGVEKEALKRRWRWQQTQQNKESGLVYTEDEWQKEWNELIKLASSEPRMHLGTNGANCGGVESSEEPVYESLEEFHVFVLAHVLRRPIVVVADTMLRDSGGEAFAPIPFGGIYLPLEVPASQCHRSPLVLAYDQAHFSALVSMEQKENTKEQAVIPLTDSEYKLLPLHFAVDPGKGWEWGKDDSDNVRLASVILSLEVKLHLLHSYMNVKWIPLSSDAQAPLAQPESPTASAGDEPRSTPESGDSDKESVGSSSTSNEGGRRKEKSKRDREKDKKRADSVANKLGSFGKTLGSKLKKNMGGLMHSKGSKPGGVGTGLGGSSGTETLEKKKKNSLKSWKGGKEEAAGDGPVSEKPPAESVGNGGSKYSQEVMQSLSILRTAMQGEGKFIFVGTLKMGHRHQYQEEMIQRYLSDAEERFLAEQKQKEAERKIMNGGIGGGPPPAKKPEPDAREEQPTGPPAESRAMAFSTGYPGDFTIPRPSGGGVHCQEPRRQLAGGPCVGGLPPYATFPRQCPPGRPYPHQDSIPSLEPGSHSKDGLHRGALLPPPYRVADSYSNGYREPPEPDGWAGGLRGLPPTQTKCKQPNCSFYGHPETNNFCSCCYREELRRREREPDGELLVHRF
Procedure, shortened: as §1

PRPF8 = PRPF8 (UniProt Q6P2Q9)
Procedure, shortened: as §1

PSMD7 = molecular target: T3, PSMD7 (UniProt P51665)
T3 sequence (whole entry): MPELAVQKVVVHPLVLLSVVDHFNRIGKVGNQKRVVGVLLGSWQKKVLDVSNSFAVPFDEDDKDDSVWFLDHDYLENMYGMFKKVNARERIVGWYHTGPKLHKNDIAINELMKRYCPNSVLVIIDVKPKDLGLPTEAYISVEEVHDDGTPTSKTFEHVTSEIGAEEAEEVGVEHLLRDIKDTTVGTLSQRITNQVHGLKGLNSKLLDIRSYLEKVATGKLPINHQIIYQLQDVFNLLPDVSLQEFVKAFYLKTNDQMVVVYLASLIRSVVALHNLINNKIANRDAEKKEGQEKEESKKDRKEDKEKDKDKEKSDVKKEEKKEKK
Procedure, shortened: as §1

UCHL1 = UCHL1 (UniProt P09936)
Chain of UCHL1 (P09936 whole entry, looked up): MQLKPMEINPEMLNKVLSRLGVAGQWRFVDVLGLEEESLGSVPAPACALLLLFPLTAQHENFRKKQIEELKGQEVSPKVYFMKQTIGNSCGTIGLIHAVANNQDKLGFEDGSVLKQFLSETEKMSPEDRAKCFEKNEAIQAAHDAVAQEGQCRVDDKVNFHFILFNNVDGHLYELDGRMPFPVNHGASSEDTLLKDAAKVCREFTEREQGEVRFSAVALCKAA
Procedure, shortened: as §1

UCHL3 = molecular target: T4, UCHL3 (UniProt P15374)
T4 sequence (whole entry): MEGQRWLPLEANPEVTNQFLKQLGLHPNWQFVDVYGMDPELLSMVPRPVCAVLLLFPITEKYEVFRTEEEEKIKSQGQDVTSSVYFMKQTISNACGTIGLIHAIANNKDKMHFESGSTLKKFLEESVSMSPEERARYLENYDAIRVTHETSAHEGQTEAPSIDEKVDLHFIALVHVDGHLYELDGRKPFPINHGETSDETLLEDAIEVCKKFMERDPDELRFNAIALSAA
Procedure, shortened: as §1

UCHL5 = molecular target: T5, UCHL5 (UniProt Q9Y5K5)
T5 sequence (whole entry): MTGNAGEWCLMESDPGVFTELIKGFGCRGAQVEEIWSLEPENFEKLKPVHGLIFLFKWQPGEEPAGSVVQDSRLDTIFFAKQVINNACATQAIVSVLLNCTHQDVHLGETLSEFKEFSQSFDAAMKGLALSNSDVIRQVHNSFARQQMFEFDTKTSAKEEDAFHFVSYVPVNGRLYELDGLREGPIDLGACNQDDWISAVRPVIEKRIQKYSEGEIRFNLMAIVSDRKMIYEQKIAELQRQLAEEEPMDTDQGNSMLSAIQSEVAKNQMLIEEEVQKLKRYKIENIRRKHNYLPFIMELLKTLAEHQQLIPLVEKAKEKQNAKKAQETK
Procedure, shortened: as §1

USP10 = USP10 (UniProt Q14694)
Chain of USP10 (Q14694 whole entry): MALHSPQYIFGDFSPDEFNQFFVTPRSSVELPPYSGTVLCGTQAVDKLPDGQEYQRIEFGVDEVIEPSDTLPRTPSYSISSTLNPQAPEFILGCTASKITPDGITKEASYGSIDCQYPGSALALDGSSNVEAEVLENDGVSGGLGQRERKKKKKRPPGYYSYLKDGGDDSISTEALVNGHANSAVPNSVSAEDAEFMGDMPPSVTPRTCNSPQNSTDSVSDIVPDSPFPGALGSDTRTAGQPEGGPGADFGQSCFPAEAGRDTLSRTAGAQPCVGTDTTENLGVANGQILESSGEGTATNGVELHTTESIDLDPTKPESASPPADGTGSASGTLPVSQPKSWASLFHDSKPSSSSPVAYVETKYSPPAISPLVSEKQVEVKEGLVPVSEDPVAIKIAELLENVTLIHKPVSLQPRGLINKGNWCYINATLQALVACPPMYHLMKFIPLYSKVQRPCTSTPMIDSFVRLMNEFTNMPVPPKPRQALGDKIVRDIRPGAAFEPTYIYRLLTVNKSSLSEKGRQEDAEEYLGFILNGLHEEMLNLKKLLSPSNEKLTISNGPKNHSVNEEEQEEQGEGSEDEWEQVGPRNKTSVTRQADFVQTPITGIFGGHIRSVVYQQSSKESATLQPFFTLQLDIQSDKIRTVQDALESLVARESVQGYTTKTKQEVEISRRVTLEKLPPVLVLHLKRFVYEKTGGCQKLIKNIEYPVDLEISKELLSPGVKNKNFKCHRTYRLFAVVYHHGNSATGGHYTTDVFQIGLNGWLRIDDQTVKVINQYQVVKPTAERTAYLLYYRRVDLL
Procedure, shortened: as §1

USP15 = molecular target: T6, USP15 (UniProt Q9Y4E8)
T6 sequence (whole entry): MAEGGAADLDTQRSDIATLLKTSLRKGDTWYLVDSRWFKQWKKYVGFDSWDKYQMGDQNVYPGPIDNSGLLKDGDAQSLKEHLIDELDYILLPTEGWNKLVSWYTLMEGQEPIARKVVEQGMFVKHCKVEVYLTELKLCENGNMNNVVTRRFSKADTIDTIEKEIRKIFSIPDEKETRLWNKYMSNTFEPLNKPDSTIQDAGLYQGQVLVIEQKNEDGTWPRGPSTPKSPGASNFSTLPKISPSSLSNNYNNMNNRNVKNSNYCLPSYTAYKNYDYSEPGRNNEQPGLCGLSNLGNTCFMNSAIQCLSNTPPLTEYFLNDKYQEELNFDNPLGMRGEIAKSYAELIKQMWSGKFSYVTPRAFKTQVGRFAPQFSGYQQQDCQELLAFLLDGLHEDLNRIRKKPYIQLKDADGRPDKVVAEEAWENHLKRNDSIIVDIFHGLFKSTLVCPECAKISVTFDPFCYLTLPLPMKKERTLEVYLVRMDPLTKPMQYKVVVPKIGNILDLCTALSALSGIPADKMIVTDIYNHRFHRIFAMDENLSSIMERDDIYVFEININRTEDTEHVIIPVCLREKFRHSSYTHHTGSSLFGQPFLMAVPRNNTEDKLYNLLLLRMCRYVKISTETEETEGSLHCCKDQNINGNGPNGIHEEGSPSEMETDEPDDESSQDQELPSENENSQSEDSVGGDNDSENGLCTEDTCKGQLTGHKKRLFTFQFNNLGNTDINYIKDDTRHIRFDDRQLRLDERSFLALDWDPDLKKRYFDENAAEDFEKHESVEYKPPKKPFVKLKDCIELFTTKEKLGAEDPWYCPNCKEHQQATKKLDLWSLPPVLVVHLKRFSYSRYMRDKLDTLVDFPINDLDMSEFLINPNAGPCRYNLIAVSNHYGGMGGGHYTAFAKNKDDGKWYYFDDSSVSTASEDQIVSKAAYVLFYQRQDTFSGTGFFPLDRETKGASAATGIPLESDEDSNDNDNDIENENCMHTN
Procedure, shortened: as §1

USP16 = USP16 (UniProt Q9Y5T5)
Chain of USP16 (Q9Y5T5 whole entry, looked up): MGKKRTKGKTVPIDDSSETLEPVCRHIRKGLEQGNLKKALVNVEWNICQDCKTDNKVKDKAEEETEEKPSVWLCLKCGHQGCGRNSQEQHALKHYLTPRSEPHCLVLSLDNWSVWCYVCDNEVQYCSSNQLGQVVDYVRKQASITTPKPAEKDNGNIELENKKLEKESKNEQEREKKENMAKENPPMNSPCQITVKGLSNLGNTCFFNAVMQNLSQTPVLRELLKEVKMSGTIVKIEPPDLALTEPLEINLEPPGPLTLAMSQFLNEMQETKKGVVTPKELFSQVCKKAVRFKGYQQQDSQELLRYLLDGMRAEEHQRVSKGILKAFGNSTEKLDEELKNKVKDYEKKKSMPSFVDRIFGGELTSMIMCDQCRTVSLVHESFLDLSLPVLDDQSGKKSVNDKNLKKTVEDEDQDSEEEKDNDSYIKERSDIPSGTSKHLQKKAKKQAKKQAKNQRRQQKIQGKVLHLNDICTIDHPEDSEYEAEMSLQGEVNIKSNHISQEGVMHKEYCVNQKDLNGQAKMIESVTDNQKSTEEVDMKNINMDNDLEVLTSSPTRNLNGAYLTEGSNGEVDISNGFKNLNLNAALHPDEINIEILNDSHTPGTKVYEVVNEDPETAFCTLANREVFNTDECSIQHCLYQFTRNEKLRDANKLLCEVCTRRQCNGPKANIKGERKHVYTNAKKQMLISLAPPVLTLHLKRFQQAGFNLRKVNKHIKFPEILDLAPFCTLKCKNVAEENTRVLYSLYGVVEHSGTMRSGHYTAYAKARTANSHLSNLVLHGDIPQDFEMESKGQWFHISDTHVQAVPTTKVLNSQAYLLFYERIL
Procedure, shortened: as §1

Measured: log2 ratio of Biotin-Ahx-Ub-VS probe labelling

CC(=O)Nc1ccc(NC(=O)CCl)cc1
active: OTUD7B -1.13
inactive: OTUD6B -0.276 | PRPF8 0.0134 | PSMD7 -0.163 | UCHL1 -0.918 | UCHL3 0.206 | UCHL5 -0.201 | USP10 -0.113 | USP15 -0.154 | USP16 -0.288
